The record followed here is the supplement of paper PMC11006884.

Targets with a hit are over-represented here; the source holds about 6,500 in all. About 2% of all pairs of compound and target were hits. A number with no mark means an inactive call.

UniProt Q01082, sequence (Q01082 whole entry, looked up): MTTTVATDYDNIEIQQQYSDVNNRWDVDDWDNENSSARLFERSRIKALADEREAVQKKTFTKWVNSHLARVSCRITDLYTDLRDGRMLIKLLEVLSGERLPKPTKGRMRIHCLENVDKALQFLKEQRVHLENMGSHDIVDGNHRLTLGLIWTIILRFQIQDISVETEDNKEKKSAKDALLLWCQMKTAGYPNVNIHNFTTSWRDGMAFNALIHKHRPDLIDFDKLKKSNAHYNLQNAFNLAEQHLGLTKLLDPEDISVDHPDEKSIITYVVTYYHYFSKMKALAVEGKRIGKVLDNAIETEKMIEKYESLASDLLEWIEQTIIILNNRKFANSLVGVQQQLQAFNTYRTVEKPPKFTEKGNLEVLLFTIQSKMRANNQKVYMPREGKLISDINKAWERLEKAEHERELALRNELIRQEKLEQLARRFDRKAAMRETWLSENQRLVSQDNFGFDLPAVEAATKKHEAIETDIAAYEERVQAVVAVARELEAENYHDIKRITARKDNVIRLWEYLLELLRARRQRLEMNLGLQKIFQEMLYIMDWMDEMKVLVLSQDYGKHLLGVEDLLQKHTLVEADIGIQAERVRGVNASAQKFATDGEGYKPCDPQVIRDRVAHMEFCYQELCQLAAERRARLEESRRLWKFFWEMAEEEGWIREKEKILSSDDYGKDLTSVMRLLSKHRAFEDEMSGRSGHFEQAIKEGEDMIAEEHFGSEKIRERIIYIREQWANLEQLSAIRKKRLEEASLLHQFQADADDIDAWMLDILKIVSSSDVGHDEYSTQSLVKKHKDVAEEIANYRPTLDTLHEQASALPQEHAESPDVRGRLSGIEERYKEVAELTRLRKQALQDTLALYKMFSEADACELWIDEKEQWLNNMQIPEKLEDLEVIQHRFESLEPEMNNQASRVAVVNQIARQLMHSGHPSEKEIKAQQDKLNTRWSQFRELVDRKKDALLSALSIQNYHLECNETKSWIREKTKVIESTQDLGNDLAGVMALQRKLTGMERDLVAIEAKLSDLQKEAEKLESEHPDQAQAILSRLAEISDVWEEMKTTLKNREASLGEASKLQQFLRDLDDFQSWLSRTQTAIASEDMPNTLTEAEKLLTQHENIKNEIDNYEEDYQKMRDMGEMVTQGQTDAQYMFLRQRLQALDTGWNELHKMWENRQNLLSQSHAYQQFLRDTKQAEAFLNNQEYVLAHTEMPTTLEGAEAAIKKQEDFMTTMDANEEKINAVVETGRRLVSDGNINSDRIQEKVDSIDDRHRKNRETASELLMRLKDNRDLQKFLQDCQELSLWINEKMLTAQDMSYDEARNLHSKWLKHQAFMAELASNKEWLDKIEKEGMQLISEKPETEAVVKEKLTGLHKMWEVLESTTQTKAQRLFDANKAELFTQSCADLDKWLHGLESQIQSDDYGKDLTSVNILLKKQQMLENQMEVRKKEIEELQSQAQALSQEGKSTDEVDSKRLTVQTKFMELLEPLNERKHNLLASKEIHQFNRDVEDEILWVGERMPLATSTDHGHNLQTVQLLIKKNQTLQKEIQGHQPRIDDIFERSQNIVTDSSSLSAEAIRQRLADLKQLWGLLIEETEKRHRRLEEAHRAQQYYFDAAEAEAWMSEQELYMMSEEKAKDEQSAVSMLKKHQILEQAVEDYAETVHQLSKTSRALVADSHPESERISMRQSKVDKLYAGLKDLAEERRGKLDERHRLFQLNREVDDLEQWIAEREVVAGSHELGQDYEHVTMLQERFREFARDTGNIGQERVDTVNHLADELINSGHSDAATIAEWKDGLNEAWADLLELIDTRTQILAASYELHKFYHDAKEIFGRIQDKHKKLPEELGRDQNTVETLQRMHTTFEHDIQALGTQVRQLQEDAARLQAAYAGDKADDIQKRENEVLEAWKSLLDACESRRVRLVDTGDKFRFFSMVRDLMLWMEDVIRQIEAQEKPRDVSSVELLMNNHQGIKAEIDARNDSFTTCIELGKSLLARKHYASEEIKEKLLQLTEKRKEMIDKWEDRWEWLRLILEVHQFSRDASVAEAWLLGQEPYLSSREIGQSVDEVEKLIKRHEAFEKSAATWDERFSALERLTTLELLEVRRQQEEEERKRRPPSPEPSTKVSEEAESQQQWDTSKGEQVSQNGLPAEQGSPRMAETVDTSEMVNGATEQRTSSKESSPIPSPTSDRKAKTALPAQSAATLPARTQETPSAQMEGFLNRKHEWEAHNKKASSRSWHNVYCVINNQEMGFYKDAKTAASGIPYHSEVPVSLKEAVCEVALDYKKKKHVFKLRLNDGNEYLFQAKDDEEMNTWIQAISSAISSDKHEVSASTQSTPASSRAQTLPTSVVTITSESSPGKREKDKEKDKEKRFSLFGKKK
UniProt Q53H80, sequence (Q53H80 whole entry): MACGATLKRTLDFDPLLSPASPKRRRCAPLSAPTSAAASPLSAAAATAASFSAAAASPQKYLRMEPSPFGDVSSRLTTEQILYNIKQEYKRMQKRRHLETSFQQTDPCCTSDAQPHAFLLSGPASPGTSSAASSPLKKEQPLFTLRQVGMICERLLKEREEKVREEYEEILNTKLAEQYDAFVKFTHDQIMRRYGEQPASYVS
UniProt Q13395, sequence (Q13395 whole entry, looked up): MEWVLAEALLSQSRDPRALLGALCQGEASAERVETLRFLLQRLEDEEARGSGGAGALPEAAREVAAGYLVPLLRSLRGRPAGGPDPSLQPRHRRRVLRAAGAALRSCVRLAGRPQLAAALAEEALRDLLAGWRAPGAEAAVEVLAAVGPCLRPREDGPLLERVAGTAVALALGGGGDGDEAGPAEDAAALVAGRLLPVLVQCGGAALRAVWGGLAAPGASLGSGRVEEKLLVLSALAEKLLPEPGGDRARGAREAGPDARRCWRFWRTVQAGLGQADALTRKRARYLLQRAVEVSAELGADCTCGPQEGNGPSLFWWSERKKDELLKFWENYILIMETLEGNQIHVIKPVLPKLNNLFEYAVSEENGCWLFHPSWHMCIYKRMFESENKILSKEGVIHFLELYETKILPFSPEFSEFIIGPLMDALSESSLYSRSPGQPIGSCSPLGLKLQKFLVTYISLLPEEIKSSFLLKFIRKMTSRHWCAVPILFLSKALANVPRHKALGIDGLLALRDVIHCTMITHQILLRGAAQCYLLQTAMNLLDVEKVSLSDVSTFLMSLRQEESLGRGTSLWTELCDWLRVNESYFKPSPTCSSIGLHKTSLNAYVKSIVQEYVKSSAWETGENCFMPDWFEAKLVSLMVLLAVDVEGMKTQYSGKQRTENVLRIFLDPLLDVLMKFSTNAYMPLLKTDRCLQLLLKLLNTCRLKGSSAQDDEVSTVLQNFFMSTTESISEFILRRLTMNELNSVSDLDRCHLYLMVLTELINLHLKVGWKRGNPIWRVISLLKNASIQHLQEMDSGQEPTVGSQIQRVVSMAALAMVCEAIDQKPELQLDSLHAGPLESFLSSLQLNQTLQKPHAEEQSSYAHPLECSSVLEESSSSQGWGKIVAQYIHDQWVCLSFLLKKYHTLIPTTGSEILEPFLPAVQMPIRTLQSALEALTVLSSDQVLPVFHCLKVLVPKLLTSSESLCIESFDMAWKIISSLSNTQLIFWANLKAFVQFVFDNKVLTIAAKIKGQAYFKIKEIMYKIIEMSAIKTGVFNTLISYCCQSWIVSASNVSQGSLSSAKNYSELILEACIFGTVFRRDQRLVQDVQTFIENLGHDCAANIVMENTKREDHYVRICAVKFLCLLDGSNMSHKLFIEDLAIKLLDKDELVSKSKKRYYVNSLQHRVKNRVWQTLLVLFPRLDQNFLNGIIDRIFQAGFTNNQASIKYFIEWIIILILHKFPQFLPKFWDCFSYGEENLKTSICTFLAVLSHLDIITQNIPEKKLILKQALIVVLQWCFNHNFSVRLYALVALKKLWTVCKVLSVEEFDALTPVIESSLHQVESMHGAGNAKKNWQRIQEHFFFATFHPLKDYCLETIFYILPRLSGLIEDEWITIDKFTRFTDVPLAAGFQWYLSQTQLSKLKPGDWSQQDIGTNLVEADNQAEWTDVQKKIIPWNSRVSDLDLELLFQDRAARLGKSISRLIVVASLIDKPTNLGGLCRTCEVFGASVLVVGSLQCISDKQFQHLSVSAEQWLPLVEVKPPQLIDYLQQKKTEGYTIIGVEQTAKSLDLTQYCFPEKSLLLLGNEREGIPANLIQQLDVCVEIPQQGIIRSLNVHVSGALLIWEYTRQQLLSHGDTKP
UniProt Q15424, sequence (Q15424 whole entry, looked up): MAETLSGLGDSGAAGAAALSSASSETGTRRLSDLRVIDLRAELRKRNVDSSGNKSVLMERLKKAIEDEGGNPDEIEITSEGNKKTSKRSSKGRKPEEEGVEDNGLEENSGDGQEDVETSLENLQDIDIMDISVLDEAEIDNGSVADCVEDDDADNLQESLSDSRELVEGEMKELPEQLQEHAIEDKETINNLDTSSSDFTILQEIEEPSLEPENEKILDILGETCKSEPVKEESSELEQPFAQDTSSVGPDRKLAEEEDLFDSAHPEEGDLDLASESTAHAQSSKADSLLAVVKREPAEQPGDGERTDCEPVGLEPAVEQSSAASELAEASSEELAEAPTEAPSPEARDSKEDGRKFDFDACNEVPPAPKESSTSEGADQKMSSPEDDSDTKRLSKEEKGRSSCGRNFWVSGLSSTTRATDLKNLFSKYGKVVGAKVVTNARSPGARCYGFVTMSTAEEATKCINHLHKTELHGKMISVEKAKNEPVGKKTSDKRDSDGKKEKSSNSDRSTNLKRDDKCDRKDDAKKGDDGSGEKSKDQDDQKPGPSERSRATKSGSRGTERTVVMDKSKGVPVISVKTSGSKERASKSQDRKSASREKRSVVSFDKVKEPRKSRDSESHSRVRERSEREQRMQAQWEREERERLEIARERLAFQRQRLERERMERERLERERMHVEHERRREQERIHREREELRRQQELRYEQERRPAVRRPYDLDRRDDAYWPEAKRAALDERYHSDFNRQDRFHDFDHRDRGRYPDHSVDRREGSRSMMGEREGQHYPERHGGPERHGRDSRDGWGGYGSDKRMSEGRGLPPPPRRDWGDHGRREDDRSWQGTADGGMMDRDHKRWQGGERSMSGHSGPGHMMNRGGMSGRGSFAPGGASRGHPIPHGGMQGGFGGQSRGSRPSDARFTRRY

Compound in the assay: COC(=O)C#Cc1ccccc1 [methyl 3-phenylpropiolate]
The experiment in a line: log2 ratio of iodoacetamide-alkyne labeling of the cysteine site, DMSO over compound (competition); higher = stronger covalent engagement of the cysteine by the compound, active = 1 or more. To be noted: 500 µM; treatment time 1 h; system: HEK293T cell lysate. Summed up: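 Three replicates, each with duplicate channels, were prepared from HEK293T lysate (2 mg/mL) treated with vehicle or electrophile at 500 µM for 1 h at ambient temperature. Iodoacetamide alkyne was then applied for 1 h, and samples were clicked to sCIP-TMT reagents, pooled, trypsin-digested overnight at 37 °C, enriched on streptavidin, acid-eluted and analysed on Orbitrap Eclipse LC-MS/MS with FAIMS, with FragPipe quantification. The log2 competition ratio per cysteine is the mean control-channel divided by the mean compound-channel reporter intensity. Cysteines quantified in only one replicate were left out.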
ESPL1 C1369 (UniProt Q14674): the “log2 ratio of iodoacetamide-alkyne labeling” value (“log2 ratio” below) is 0.218.

For CASP8 C360 (UniProt Q14790), the “log2 ratio” value was 1.2 (active).

For the target DYNC1H1 C4216 (UniProt Q14204), the “log2 ratio” value was 0.162. With BMS1 C895 (UniProt Q14692), the “log2 ratio” value is 0.11. As for TJAP1 C172 (UniProt Q5JTD0), the “log2 ratio” value was 0.251. For the target ADAR C392 (UniProt P55265), the “log2 ratio” value was 0.693. For AKIRIN2 C3 (UniProt Q53H80) the value was 1.11 (active); for SPTBN1 C112 (UniProt Q01082), 0.622.

USP14 C415 (UniProt P54578): the “log2 ratio” value was -0.369. UniProt P55196_C942: the “log2 ratio” value was 1.05 (active). Regarding DYNC1H1 C1977 (UniProt Q14204), the “log2 ratio” value is 0.124. Consider UniProt P78527_C1904, for which the “log2 ratio” value is 0.286. Turning to COASY C140 (UniProt Q13057), the “log2 ratio” value is 1.16 (active). Regarding SAFB C404 (UniProt Q15424), the “log2 ratio” value was 1.14 (active). To PPP2R5D C17 (UniProt Q14738) belongs 0.818. With MORC3 C619 (UniProt Q14149), the “log2 ratio” value is 0.279. For the target UniProt Q14574_C804, the “log2 ratio” value was 0.812.

Turning to ATP2C1 C162 (UniProt P98194), the “log2 ratio” value is 0.0772.

In the case of PDCD11 C151 (UniProt Q14690), the “log2 ratio” value was 0.508.

In the case of CLTC C870 (UniProt Q00610), the “log2 ratio” value is 0.621.

For TARBP1 C483 (UniProt Q13395), the “log2 ratio” value is 1.21 (active). Consider SF3A1 C244 (UniProt Q15459), for which the “log2 ratio” value is 0.0803.
